# Experimental data from the supplement of paper PMC6555819.
# How the values were obtained:
# Assay in all cases: PBM binding z-score (relative to random genomic background probes); higher = stronger binding; sequences stand for … in GC…GCGATTGACAGCGTAGAATGAAGG
# [1] = system: FXR:RXRa (NR concentration 270 nM, RXRa partner concentration 90 nM)
# How it was run: (§1)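 Scanned fluorescence from custom Agilent 4×180K protein-binding microarrays was regression-normalized. Binding z-scores use random background probes as reference. Ligand-free nuclear receptor dimers were incubated on the arrays for 1 h and detected with antibodies against each partner (one per run).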
# [2] = system: LXRa:RXRa (NR concentration 270 nM, RXRa partner concentration 90 nM)
# How it was run: as §1
# [3] = system: LXRa homodimer (NR concentration 270 nM)
# How it was run: as §1
# [4] = system: LXRb:RXRa (NR concentration 270 nM, RXRa partner concentration 90 nM)
# How it was run: as §1
# [5] = system: LXRb homodimer (NR concentration 270 nM)
# How it was run: as §1
# [6] = system: PPARa:RXRa (NR concentration 270 nM, RXRa partner concentration 90 nM)
# How it was run: as §1
# [7] = system: PPARg:RXRa (NR concentration 180 nM, RXRa partner concentration 90 nM)
# How it was run: as §1
# [8] = system: PPARg:RXRa 270nM:90nM, anti-RXR (NR concentration 270 nM, RXRa partner concentration 90 nM)
# How it was run: as §1
# [9] = system: PPARg:RXRa 30nM:10nM, anti-RXR (NR concentration 30 nM, RXRa partner concentration 10 nM)
# How it was run: as §1
# [10] = system: PPARg:RXRa 90nM:30nM, anti-RXR (NR concentration 90 nM, RXRa partner concentration 30 nM)
# How it was run: as §1
# [11] = system: PPARg:RXRa DBDmut IVT, anti-RXR (DBD mutation: RXRa K156A/R161A, NR concentration 270 nM, RXRa partner concentration 90 nM)
# How it was run: as §1
# [12] = system: PPARg:RXRa IVT, anti-PPARg (NR concentration 270 nM, RXRa partner concentration 90 nM)
# How it was run: as §1
# [13] = system: PPARg DBDmut:RXRa IVT, anti-PPARg (DBD mutation: PPARg1 K132A/R137A, NR concentration 270 nM, RXRa partner concentration 90 nM)
# How it was run: as §1
# [14] = system: PPARg DBDmut IVT, anti-PPARg (DBD mutation: PPARg1 K132A/R137A, NR concentration 270 nM)
# How it was run: as §1
# [15] = system: PPARg homodimer (NR concentration 180 nM)
# How it was run: as §1
# [16] = system: PXR:RXRa (NR concentration 270 nM, RXRa partner concentration 90 nM)
# How it was run: as §1
# [17] = system: PXR homodimer (NR concentration 270 nM)
# How it was run: as §1
# [18] = system: RARa:RXR (NR concentration 270 nM, RXRa partner concentration 90 nM)
# How it was run: as §1
# [19] = system: RARa homodimer (NR concentration 270 nM)
# How it was run: as §1
# [20] = system: RARb:RXRa (NR concentration 270 nM, RXRa partner concentration 90 nM)
# How it was run: as §1
Sequence,PBM binding z-score [1],PBM binding z-score [2],PBM binding z-score [3],PBM binding z-score [4],PBM binding z-score [5],PBM binding z-score [6],PBM binding z-score [7],PBM binding z-score [8],PBM binding z-score [9],PBM binding z-score [10],PBM binding z-score [11],PBM binding z-score [12],PBM binding z-score [13],PBM binding z-score [14],PBM binding z-score [15],PBM binding z-score [16],PBM binding z-score [17],PBM binding z-score [18],PBM binding z-score [19],PBM binding z-score [20]
CCTGCTAGGTCATGGTCAGCTAGTCTACAGTATG,3.74,2.28,-0.0362,1.62,-0.295,3.45,2.38,2.89,0.503,1.92,4.65,3.97,0.24,-0.536,1.4,1.51,-0.479,2.41,-0.496,4.15
CTCGAAAGCTCGTGCTCAGGTGAGTATACCAAAC,-0.575,-0.866,-0.669,-0.84,-0.65,-0.803,-0.599,-0.812,-0.841,-0.913,-0.844,-0.272,-1.04,-0.415,-0.882,-0.746,-0.669,-0.62,-1.18,-1.07
CCTTACGGGTCAAGAGGTTATAGCACGACGAGCG,6.14,4.17,0.128,3.63,-0.435,5.58,5.44,5.64,2.4,4.29,2.73,3.77,0.866,0.102,2.77,3.63,0.116,5.26,0.579,4.3
TGTAAAAGTTCAAAGGTAACGTAAGTATCCACAC,6.54,6.21,4.26,4.37,1.88,5.54,6.22,6.14,3.76,5.5,0.163,2.72,1.6,1.19,2.18,5.02,2.34,5.42,1.74,4.85
TCATATAGGTAAATGCTAGGCGAAAGTCCGATCT,0.564,0.758,0.304,0.58,-0.0313,0.932,0.63,2.22,3.7,2.88,3.99,1.93,1.19,0.583,0.561,0.4,0.459,0.458,0.728,0.249
TCTGCTAGGTCTACGATGGTCAGCTAATCTGCTA,-0.634,-0.811,-1.12,-0.871,-0.759,-0.453,-0.582,-0.0115,1.48,0.437,0.395,-0.0472,-1.03,-0.797,-2.36,-0.731,-1.3,-1.07,-0.904,-0.194
TCTGCTAGGTCAGTTGGCCAGCTAACGAGCTGCC,0.857,0.327,-0.78,-0.127,-0.163,1.2,-0.0379,1.3,0.758,1.1,2.81,2.82,0.783,0.614,-0.509,-0.116,-0.845,0.0154,-1.78,3.44
ATACCAAGGTGATGGTGAGGTCGTTGATACTAAC,0.921,0.64,0.268,1.09,-0.372,1.56,0.532,0.222,0.0287,0.21,0.223,1.12,0.793,0.597,1.2,2.71,1.55,1.47,0.462,1.17
CCTAGTTGGTCAGGACGTCACACACCGGATATGA,-0.0966,0.0885,0.373,-0.0236,0.306,-0.286,0.962,0.0606,-0.177,0.147,0.48,0.458,0.41,0.0179,0.77,-0.123,0.484,-0.000234,1.44,0.721
CGTCCAAGGTGAATGCTAGGTCAGTGAAAGCATT,0.506,1.19,0.158,0.617,-0.905,1.73,0.352,0.668,-0.499,0.352,2.03,2.41,-0.677,-0.549,0.968,0.776,-0.645,1.8,-0.245,2.42
CCTAACGGGTCACGAGGTTATAGCACGACGAGCG,6.1,4.05,0.263,3.54,-0.146,5.76,6.41,5.88,2.76,4.48,3.39,4.94,1.47,0.866,2.3,4.45,0.408,5.55,1.42,4.27
CCTTACGGGTCACTGACAGGTTATAGCATTTGGA,5.52,4.15,0.472,3.5,0.111,5.06,4.48,4.67,1.53,3.39,3.49,3.75,0.989,0.078,3.59,3.81,-0.141,4.92,1.13,4.02
ACCTACGGGTCAACGAGGTTATAGCACGCGTATA,6.4,4.83,0.64,3.98,0.188,5.36,4.44,4.86,1.47,3.68,1.41,2.79,0.196,0.0693,3.53,5.22,3.27,5.3,0.837,4.05
TTACCACGGTGAAAGGTCGTTGATGCACGCCTTG,1.82,1.94,0.347,1.79,-0.318,4.03,6.35,6.53,5.02,6.87,0.591,3.21,0.23,0.773,1.78,2.43,0.446,2.56,0.421,1.94
